# PINK1 modulator = A Quantitative High throughput Screen to Identify Chemical Modulators of PINK1 Expression; PINK1 immunofluorescence, high-content cytometry, 24 h; Potency, µM (series often up to 76.6 µM), hits mostly activators; 410,000 tested, 0.2% active; active = well fitted activation curve with a large enough effect; inconclusive = small, poorly fitted or top-dose-only effect; cell line not stated here; note: nearly all actives have a fitted effect of over 65% in size
#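 Readout is PINK1 immunofluorescence, quantified alongside mitochondrial, cell and nuclear markers by laser-scanning microplate cytometry. Cells from a stable line were exposed to compound titrations (5 concentrations) for 24 hours, with CCCP controls.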
# SW480 rereplic = A quantitative high throughput screen for small molecules that induce DNA re-replication in SW480 colon adenocarcinoma cells | AID 624297, 2012 | 340,000 tested, 1.8% active | SW480 DNA re-replication, Hoechst DNA content imaging, 48 h | Potency, µM (highest dose often 46.1 µM), usual class: activators; note: nearly all actives have a fitted effect of over 55% in size
#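 Treated cells incubate 48 hr (37 C, 5% CO2), are stained 40 min with Hoechst, and nuclear fluorescence is enumerated; a rise in nuclei with high DNA signal marks re-replication.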
# S2 tox = Viability Counterscreen for Primary qHTS for Inhibitors of ATXN expression; S2 cells (HEK-293 line with an ATXN2-luciferase reporter) viability, CellTiter-Fluor protease fluorescence, 24 h; Potency, µM (series often up to 56.7 µM), usual class: cytotoxic; 400,000 tested, 0.49% active; note: nearly all actives have a fitted effect of over 40% in size
# MCF10A rerep = A quantitative high throughput screen for small molecules that induce DNA re-replication in MCF 10a normal breast cells; MCF 10A DNA re-replication, Hoechst nuclear intensity, 48 h; AID 624296, 2012; 350,000 tested, 2.9% active; Potency, µM (top dose mostly 46.1 µM), actives largely listed as activators; note: nearly all actives have a fitted effect of over 50% in size
# IL-1B inflam inh = qHTS for Inhibitors of Inflammasome Signaling: IL-1-beta AlphaLISA Primary Screen; THP-1 LPS/ATP IL-1B secretion, AlphaLISA, 16 h; stronger effect = lower value; activity change, % at 57.5 µM; 360,000 tested, 4.7% active; AID 743279, 2014; in the data active = activity change below about -50%; inconclusive = mostly about -30% to -49%
#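 THP-1 cells pretreated 1 hr with compounds (up to 57.5 uM final), then stimulated with LPS (250 ng/mL final) plus ATP (1.25 mM final); secreted IL-1B measured by AlphaLISA after 16 hr, decreased signal indicating inhibition.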
# ATXN2 expr inh = Primary qHTS for Inhibitors of ATXN expression | 360,000 tested, 0.72% active | AID 1745845, 2022 | Potency, µM (titrated, usually from 57 µM), usual class: inhibitors | HEK-293 ATXN2-luciferase reporter, luminescence, 24 h; note: nearly all actives have a fitted effect of over 55% in size
#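 ATXN2-luciferase reporter cells (luciferase flanked by upstream and downstream ATXN2 gene portions) were treated 24 h at 37 °C with compounds at up to 57 uM. SteadyGlo luminescence gave expression; GF-AFC fluorescence gave viability.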
# Numbers stand for hits; 0 = inactive; ? = inconclusive; - = no result given; [ ] = dose if it differs, or a comment. A selection: hits, their analogues and other compounds. The true share with any hit is near 7.1%. Unless noted, calls come from the whole dose curve; as a rule, active = well fitted curve in the direction sought with a large enough effect; inconclusive = small, poorly fitted or top-dose-only effect, or another doubt; inactive = no such curve, though single readings can be large; an effect the other way counts as inactive or inconclusive.
SMILES,PINK1 modulator,SW480 rereplic,S2 tox,MCF10A rerep,IL-1B inflam inh,ATXN2 expr inh
Cc1cccc(C)c1NC(=O)c1ccc2c(c1)N(Cc1cccc(Cl)c1)C(=O)c1ccccc1S2=O (centres undefined),0,-,0,-,-,0
Cc1ccc(-n2c(CCc3ccccc3)nnc2SCC(=O)NCc2ccccc2)cc1C,0,0,0,?,-57,0
O=C(N/N=C/c1cc([N+](=O)[O-])ccc1O)c1cc(-c2ccccc2)nc2ccccc12,?,?,?,?,0,10µM
CN(C)C(=O)N1CCC(C(=O)NC2CCCCCCC2)CC1,0,8.2µM,0,?,0,0
O=C1CN(C(=O)c2ccc(Cl)cc2Cl)C(c2ccc(F)cc2)c2cc(F)ccc2N1 (centres undefined),0,-,?,-,-,0
Cc1ccc(C)c(Cn2c3ccccc3c3cnn(CC(=O)NCCN4CCOCC4)c(=O)c32)c1,0,0,0,0,0,0
COC(=O)c1c(C)sc(-c2c(-c3ccc(F)cc3)[nH]c3[nH]c(=O)[nH]c(=O)c23)c1O,0,-,0,-,-,0
CCCCc1c(Cc2cccc(F)c2)ncn1CCc1ccccc1OC,?,-,18µM,-,0,14µM
CC(=O)Nc1nc(C)c(-c2csc(Nc3cccc(C(C)=O)c3)n2)s1,0,0,?,0,-79,-
COc1ccc(C2=NS(=O)(=O)N(C)C(C(=O)Nc3ccc(C(C)=O)cc3)=C2)cc1OC,0,0,?,0,-97,?
Cc1ccc(C)c(OCc2nnc(N)s2)c1,0,0.73µM,0,?,0,0
CCc1ccccc1Oc1nc(NCCOC)nc2cc(-c3ccccc3)sc12,0,-,0,-,0,0
O=C(C1=C[C@@H](c2ccc3c(c2)OCO3)C[C@@H](OCCCCO)O1)N1CCN(Cc2ccc3c(c2)OCO3)CC1,0,0[9.22 µM],0,?,0,0
O=[N+]([O-])c1ccc(N2CCNCC2)cc1Sc1nc2ccccc2[nH]1,0,16.4µM,0,0,0,0
CN1CCN(C(=O)C23CC4CC(C2)CC(c2ccccc2)(C4)C3)CC1,0,0,?,?,-53,0
COc1ccc(-c2noc(N3CCC(C(=O)N4CCN(c5cccc(OC)c5)CC4)CC3)n2)cc1,0,-,-,-,-,-
Cc1ccc(NC(=O)c2ccc(NC(=O)C3CCCC3)cc2)c(C)c1,0,-,-,-,-,-
Cc1cc(C(=O)NCC2CCC3(CCN(Cc4cc(F)ccc4F)CC3)O2)n(C)n1 (centres undefined),0,-,0,-,-,-
OC[C@@H]1[C@@H](c2ccc(Cl)cc2)C(c2cccc(Cl)c2)=NN1c1ccccc1,0,2.3µM,-,?,?,?
CC1=Nc2ccccc2/C1=C/c1c(N)n2c(S(=O)(=O)CC(C)C)nsc2nc1=O,0,0,?,14.6µM,0,0
COC(=O)c1ccc(COC(=O)CNC(=O)c2ccc(OC)cc2)cc1,0,0,?,0,0,-
Cc1ccc(NC(=O)CC2Nc3ccccc3NC2=O)cc1Cl (centres undefined),0,16µM,0,2.6µM,0,0
O=S1(=O)Nc2c(ccc3cccnc23)-c2ccccc21,0,0,?,0,-99.8,3.55µM
CCOc1cc(-c2nnc(SCC(=O)NCCCOC)nc2-c2ccc(OC)c(OCC)c2)ccc1OC,0,-,-,-,-,-
CCCNC(=O)Cn1c(SCc2ccccc2C)nc2ccncc21,0,-,-,-,-,-
SMILES,PINK1 modulator,SW480 rereplic,S2 tox,MCF10A rerep,IL-1B inflam inh,ATXN2 expr inh
COc1cc(/C=C(\C#N)c2nc3ccccc3[nH]2)ccc1OC(=O)c1ccco1,0,0,0,?,-61.9,0
CCOC(=O)C1CCCN(C(=O)c2ccc3c(c2)N(Cc2ccc(Cl)cc2)C(=O)c2ccccc2S3=O)C1 (centres undefined),0,-,0,-,-,?
CCOC(=O)c1ccc(N2C(=O)C3C(/C=C/c4ccccc4)OC4(C(=O)c5ccccc5C4=O)C3C2=O)cc1 (centres undefined),0,0,0,26µM,0,0
COc1ccc(/C=C/c2nnc(NC(=O)CSc3ccc(C)cc3)s2)cc1,0,?,0,8.2µM,0,0
O=C(Nc1cc(-c2nc3ccccc3s2)ccc1Cl)c1ccc2c(c1)OCO2,-,0,?,9.2µM,0,0
Fc1ccc(NC(=S)N2CCc3ccccc32)cc1,0,0,?,0,0,-
COc1ccccc1CNC(=O)c1cc(S(=O)(=O)N2CCCCCC2)cn1C,0,-,0,-,-,0
CCOc1ccc(NC(=O)CCSc2nc(-c3ccc4c(c3)OCO4)cc(C(F)(F)F)n2)cc1,0,-,?,-,-,0
CC(C)c1nnc(NC(=O)CCS(=O)(=O)c2nc(-c3cccs3)cc(C(F)(F)F)n2)s1,0,?,?,3.66µM,-110.4,0
COc1ccc(C(=O)/C(C#N)=N/Nc2cccc([N+](=O)[O-])c2)cc1,14µM,?,11µM,?,0,-
COc1ccc(C(=O)NC(=S)NNC(=O)c2ccccc2O)cc1,0,0,0,23µM,0,0
CCc1ccc(/C=C/c2c[nH]c3ccccc23)[n+](CC)c1,32µM,0,?,0,0,0
COc1cccc(C2CC(=O)Nc3cc4c(cc32)OCCO4)c1OC (centres undefined),0,-,-,-,-,-
Cc1nc(SCC(=O)Nc2nc3ccccc3s2)c(C#N)c(C)c1C,0,5.8µM,-,6.51µM,0,0
COc1ccc2c(c1)CCc1c(C(=O)Nc3c(C)nn(Cc4ccc(C)cc4)c3C)noc1-2,0,-,0,-,-,0
CCN1C(=O)C(CC(=O)Nc2ccc(F)cc2)N(Cc2ccco2)C1=S (centres undefined),0,0,0,0,0,0
COC(=O)N/N=C/c1cc(Cl)c(OCc2ccc(F)cc2)c(OC)c1,?,?,?,0,0,0
COc1cccc(NC(=O)COc2ccccc2C(=O)Nc2ccccc2)c1,0,-,-,-,-,-
O=C(c1cccnc1)C1CCCN(Cc2ccc3c(c2)CN(C(=O)c2cccc(Cl)c2)CCO3)C1 (centres undefined),0,-,0,-,-,-
CCOc1ccc(N(CC)S(=O)(=O)N2CCCC(C(=O)NCc3ccccc3OCC)C2)cc1 (centres undefined),0,-,-,-,-,-
COc1cccc(N2CCN(C(=S)Nc3cc(C)cc(C)c3)CC2)c1,0,?,0,11µM,0,0
Nc1ccc(C(=O)N2CC3CC(CN(Cc4ccccc4)C3)C2)cc1,-,-,0,-,-,0
CN(C)C/C=C/C(=O)Nc1cccc(-c2c[nH]c3ncnc(Oc4ccc(NC(=O)CC(=O)Nc5ccc(F)cc5)cc4F)c23)c1,0,0,?,?,-90.3,0

# High-throughput results deposited in PubChem BioAssay by National Center for Advancing Translational Sciences (NCATS).
